{"source": "PubChem BioAssay (Tox21)", "note": "Records with an inconclusive call do not appear. Calls of active or inactive are those of the source. Calls follow the shape of the dose curve; as a rule, active = well fitted activation curve with a large enough effect in the signal ratio in the repeat runs (not every such curve was filed as active); inconclusive = weak or mixed curves, or effect the other way; inactive = flat fitted curve, though single readings scatter; the % refers to the signal ratio. % is scaled to controls: 0 for no effect and ±100 for the full control effect."}
{"assay": "qHTS assay to identify small molecule agonists of the endoplasmic reticulum stress response signaling pathway (AID 1159516)", "details": "ESRE-bla HeLa, ER stress beta-lactamase reporter, 5 h; series mostly up to 61 µM; activation: at the top concentration", "text": "National Center for Advancing Translational Sciences [NCATS]\nNIH Chemical Genomics Center [NCGC]\nU.S. Environmental Protection Agency [EPA]\nNational Institutes of Environmental Health Sciences [NIEHS]\nNational Toxicology Program [NTP]\nU.S. Food and Drug Administration [FDA]\nEndoplasmic Reticulum (ER) plays an important role in cellular signaling, protein folding/maturation, stress response, lipid biosynthesis, calcium storage and release etc. Under stress conditions, proteins in ER misfold or unfold, and leading to the expression of ER stress responsive genes. ER stress has been associated with a variety of pathophysiological conditions such as cancer, inflammation, neurodegenerative diseases, diabetes, ischemic heart disease etc. To identify the compounds that induce ER stress response, an ER stress reporter cell line, CellSensor ESRE-bla HeLa (Life Technologies, Carlsbad, CA) containing a beta-lactamase reporter gene under control of the Endoplasmic reticulum Stress Response Element (ESRE) was used to screen Tox21 10K compound library.\nTox21 Assay Protocol Summary:\nESRE-bla HeLa cells were dispensed at 1,500 cells/6 uL of assay medium per well into black wall/clear-bottom 1536-well plates using a Multidrop Combi (ThermoFisher Scientific, Waltham, MA) dispenser. After the assay plates were incubated at 37 C and 5% CO2 for an overnight, 23 nL of compounds dissolved in DMSO, positive controls or DMSO only was transferred to the assay plate by a Pintool station (Kalypsys, San Diego, CA). The assay plates were incubated at 37 C and 5% CO2 for 5 hr. One uL of LiveBLAzer B/G FRET substrate (Life Technologies) was added using a Flying Reagent Dispenser (Aurora Discovery, San Diego, CA) and the plates were incubated at room temperature for 2 hr. Fluorescence intensity (405 nm excitation, 460 nm and 530 nm emissions) was measured using an Envision plate reader (PerkinElmer, Shelton, CT)."}
{"smiles": "C=C(C#N)C(=O)OCC", "outcome": "inactive"}
{"smiles": "OCC1CCCO1", "note": "(stereo not given)", "outcome": "inactive"}
{"smiles": "C=C(C)C(=O)OCCC[Si](OC)(OC)OC", "activation": "4.11% (inactive)"}
{"smiles": "CCC(C)C=O", "note": "(stereo not given)", "outcome": "inactive"}
{"smiles": "C=C(C)C(=O)OCCCCCC", "activation": "1.8% (inactive)"}
{"smiles": "C[C@@H]1O[C@@H](OC[C@H]2O[C@@H](Oc3c(-c4ccc(O)c(O)c4)oc4cc(O)cc(O)c4c3=O)[C@H](O)[C@@H](O)[C@@H]2O)[C@H](O)[C@H](O)[C@H]1O", "outcome": "inactive"}
{"smiles": "CCOC(=O)[C@H](CCc1ccccc1)N[C@@H](C)C(=O)N1Cc2ccccc2C[C@H]1C(=O)O", "activation": "-1.48% [at 78.8 µM] (inactive)"}
{"smiles": "C=C1CC[C@H](O)CC1=C/C=C1\\CCC[C@]2(C)[C@@H]([C@H](C)/C=C/[C@H](C)C(C)C)CC[C@@H]12", "outcome": "inactive"}
{"smiles": "Nc1c(S(=O)(=O)O)cc(Br)c2c1C(=O)c1ccccc1C2=O", "activation": "-5.51% (inactive)"}
{"smiles": "O=C(Oc1ccccc1)c1ccc(O)cc1", "activation": "3.63% [at 78.8 µM] (inactive)"}
{"smiles": "CCOC(=O)C1OC1c1ccccc1", "note": "(stereo not given)", "activation": "5.61% (inactive)"}
{"smiles": "Oc1c(Cl)cc(Cl)c(Cl)c1Cl", "outcome": "inactive"}
{"smiles": "O=[N+]([O-])c1cc(N(CCO)CCO)ccc1NCCO", "activation": "-3.18% (inactive)"}
{"smiles": "O=Nc1ccc(O)cc1", "activation": "1.45% (inactive)"}
{"smiles": "OC[C@@H](O)[C@H](O)[C@H](O)[C@@H](O)CO", "outcome": "inactive"}
{"smiles": "OC[C@@H](O)[C@@H](O)[C@H](O)[C@@H](O)CO", "activation": "2.23% (inactive)"}
{"smiles": "CCCCCCCCCCCCN", "activation": "-4.83% (inactive)"}
{"smiles": "O=C1CCCCC1", "activation": "-0.433% (inactive)"}
{"smiles": "Clc1cc(Cl)c(Cl)cc1Cl", "outcome": "inactive"}
{"smiles": "Cn1c([N+](=O)[O-])cnc1COC(N)=O", "outcome": "inactive"}
{"smiles": "CC(C)(CO)COC(=O)C(C)(C)CO", "outcome": "inactive"}
{"smiles": "CC1=C(/C=C/C(C)=C/C=C/C(C)=C/CO)C(C)(C)CCC1", "outcome": "inactive"}
{"smiles": "CCOC(=O)/C=C\\C(=O)OCC", "outcome": "inactive"}
{"smiles": "CC1CC(OC(=O)c2ccccc2O)CC(C)(C)C1", "note": "(stereo not given)", "activation": "6.14% (inactive)"}
{"smiles": "CCC(=O)O", "outcome": "inactive"}
{"smiles": "CN(C)c1cccc(O)c1", "activation": "3.01% [at 78.8 µM] (inactive)"}
{"smiles": "CCc1ccc(O)cc1", "activation": "-1.77% [at 78.8 µM] (inactive)"}
{"smiles": "O=S(=O)(O)CCS", "outcome": "inactive"}
{"smiles": "NCCNCCNCCNCCN", "outcome": "inactive"}
{"smiles": "CCCCC(CC)COC(=O)CCCCCCCC(=O)OCC(CC)CCCC", "note": "(stereo not given)", "outcome": "inactive"}
{"smiles": "O=C(c1cc(O)c(O)c(O)c1)c1ccc(O)c(O)c1O", "activation": "-1.64% (inactive)"}
{"smiles": "Oc1ccc2ccccc2c1", "outcome": "inactive"}
{"smiles": "CC(C)(C)C1CCC(O)CC1", "note": "(stereo not given)", "activation": "-3.66% [at 78.8 µM] (inactive)"}
{"smiles": "CC(=O)[C@@]1(O)CC[C@H]2[C@@H]3CCC4=CC(=O)CC[C@]4(C)[C@H]3CC[C@@]21C", "activation": "-2.71% (inactive)"}
{"smiles": "CCCCCCCCC", "activation": "1.26% (inactive)"}
{"smiles": "CN(C)c1ccc(C(=N)c2ccc(N(C)C)cc2)cc1", "outcome": "inactive"}
{"smiles": "Cc1ccc(N)c(S(=O)(=O)O)c1", "outcome": "inactive"}
{"smiles": "COC(=O)Nc1nc2ccc(Sc3ccccc3)cc2[nH]1", "outcome": "inactive"}
{"smiles": "CCc1ccccc1O", "activation": "-0.748% (inactive)"}
{"smiles": "CC1Cc2ccccc2N1NC(=O)c1ccc(Cl)c(S(N)(=O)=O)c1", "note": "(stereo not given)", "activation": "-0.461% (inactive)"}
